Source: PubChem
The sample as a whole holds a higher share of hits than the screen did.
U2OS ROS induce: raises reactive oxygen species in U2OS cancer cells; ROS induction (% of piperlongumine), % at 10 µM; AID 624156; hit rate 2% among 46,000; U2OS ROS induction, H2DCF-DA fluorescence; in the data active = ROS induction above about 79%, passing the limit was not always enough;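 also: 0% = DMSO vehicle median and 100% = reference compound median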
* = called active by the depositor.

SMILES | U2OS ROS induce
Cc1ccc(S(=O)(=O)N(C)C[C@@H]2Oc3c(NS(=O)(=O)c4ccc(F)cc4)cccc3C(=O)N([C@H](C)CO)C[C@H]2C)cc1 | -11
COc1ccc(S(=O)(=O)N(C)C[C@@H]2Oc3ccc(NC(=O)Nc4ccc(F)cc4)cc3C(=O)N([C@H](C)CO)C[C@@H]2C)cc1 | 130*
COc1ccc(Cl)cc1NC(=O)CCCN1C(=O)c2ccccc2C1=O | -18
C[C@H]1CN([C@@H](C)CO)C(=O)c2cccc(NC(=O)Nc3ccc(F)cc3)c2O[C@H]1CN(C)Cc1ccc2c(c1)OCO2 | 2
C[C@@H]1CN([C@H](C)CO)C(=O)c2cc(NS(C)(=O)=O)ccc2O[C@@H]1CN(C)Cc1ccncc1 | 2
C[C@H]1CN([C@@H](C)CO)C(=O)Cc2cc(NC(=O)Nc3ccccc3)ccc2O[C@H]1CN(C)C | -7
Cc1ccc(S(=O)(=O)Nc2ccc3c(c2)C(=O)N([C@H](C)CO)C[C@H](C)[C@H](CN(C)CC2CCCCC2)OCCCC[C@@H](C)O3)cc1 | 46
CCCOC(=O)CSc1nc(N)c(C#N)c(-c2ccc(C)cc2)c1C#N | 30
C[C@H](CO)N1C[C@H](C)[C@H](CN(C)Cc2ccc(C(F)(F)F)cc2)Oc2c(NC(=O)Nc3ccc4c(c3)OCO4)cccc2C1=O | 13
COc1ccc(NC(=O)Nc2cccc3c2O[C@@H](CN(C)C(=O)NC2CCCCC2)[C@H](C)CN([C@H](C)CO)C3=O)cc1 | -6
O=C(CCCCCCC(=O)Nc1ccccc1O)N/N=C/c1ccc(I)cc1 | 5
Cc1ccc(-n2c(=O)c(C#N)cc3c(=O)n4ccccc4nc32)cc1 | -1
COc1ccc(S(=O)(=O)N(C)CC(=O)Nc2ccccc2Br)cc1Cl | 112*
OC(CSc1nccc(-c2ccc3c(c2)OCCO3)n1)C(F)(F)F (stereo unspecified) | -2
C[C@H](CO)N1C[C@H](C)[C@H](CN(C)C(=O)Nc2ccc3c(c2)OCO3)Oc2ccc(NC(=O)CCN3CCOCC3)cc2CC1=O | -1
Cc1ccc(S(=O)(=O)N(C)CC(=O)Nc2cc(Cl)ccc2Oc2ccccc2)cc1 | 90*
C[C@@H]1CN([C@@H](C)CO)C(=O)Cc2cc(NC(=O)Cc3cn(C)c4ccccc34)ccc2O[C@@H]1CN(C)Cc1ccc(C(=O)O)cc1 | 16
C[C@H](CO)N1C[C@H](C)[C@H](CN(C)S(=O)(=O)c2cccs2)Oc2ncc(C#Cc3ccc(C(F)(F)F)cc3)cc2C1=O | 110*
O=C(CCCCCCC(=O)Nc1ccccc1O)N/N=C/c1cc(Br)cs1 | 22
C[C@H](CO)N1C[C@H](C)[C@H](CN(C)Cc2ccc(C(=O)O)cc2)Oc2ccc(NC(=O)C3CC3)cc2C1=O | -2
Cc1noc(C)c1S(=O)(=O)Nc1ccc2c(c1)C(=O)N([C@H](C)CO)C[C@H](C)[C@@H](CN(C)S(=O)(=O)c1ccc(F)cc1)OCCCC[C@@H](C)O2 | 126*
O=C(Nc1cccc(-c2nc3ccccc3[nH]2)c1)c1ccccc1 | 5
COc1ccc(CCNC(=O)[C@@H]2c3ccccc3C(=O)N(CC34CC5CC(CC(C5)C3)C4)[C@H]2c2ccc(CO)cc2)cc1 | 16
C[C@@H]1CCCCO[C@@H](CN(C)S(=O)(=O)c2ccccc2)[C@@H](C)CN([C@H](C)CO)C(=O)c2cc(NS(=O)(=O)c3ccc(Cl)cc3)ccc2O1 | 113*
Cc1ccc(S(=O)(=O)N(C)C[C@@H]2Oc3ccc(NC(=O)CCCN(C)C)cc3CC(=O)N([C@H](C)CO)C[C@H]2C)cc1 | 3
CCOC(=O)N1CCC(NC(=O)c2nn(C)c3c2CS(=O)(=O)c2ccccc2-3)CC1 | 15
